Results from PubChem BioAssay AID1903 (Southern Research Specialized Biocontainment Screening …, 2009).
Several values for one entry are separate records, joined by “and”; a condition that tells them apart may be missing. Identical values can stand only once. Out of some 310,000 compounds screened, about 1,200 (0.39%) were called active. No rule for the calls is given here. Only a sample is shown. Potency and affinity values are given separately.

biological target: Large T antigen (Simian virus 40) (UniProt P03070); test: TAg ATPase/helicase activity blockers – biochemical (AID 1903); settings: SV40 large T antigen ATPase/helicase inhibition assay; at 20 µM; stronger effect = higher value
Sequence (P03070 whole entry, looked up): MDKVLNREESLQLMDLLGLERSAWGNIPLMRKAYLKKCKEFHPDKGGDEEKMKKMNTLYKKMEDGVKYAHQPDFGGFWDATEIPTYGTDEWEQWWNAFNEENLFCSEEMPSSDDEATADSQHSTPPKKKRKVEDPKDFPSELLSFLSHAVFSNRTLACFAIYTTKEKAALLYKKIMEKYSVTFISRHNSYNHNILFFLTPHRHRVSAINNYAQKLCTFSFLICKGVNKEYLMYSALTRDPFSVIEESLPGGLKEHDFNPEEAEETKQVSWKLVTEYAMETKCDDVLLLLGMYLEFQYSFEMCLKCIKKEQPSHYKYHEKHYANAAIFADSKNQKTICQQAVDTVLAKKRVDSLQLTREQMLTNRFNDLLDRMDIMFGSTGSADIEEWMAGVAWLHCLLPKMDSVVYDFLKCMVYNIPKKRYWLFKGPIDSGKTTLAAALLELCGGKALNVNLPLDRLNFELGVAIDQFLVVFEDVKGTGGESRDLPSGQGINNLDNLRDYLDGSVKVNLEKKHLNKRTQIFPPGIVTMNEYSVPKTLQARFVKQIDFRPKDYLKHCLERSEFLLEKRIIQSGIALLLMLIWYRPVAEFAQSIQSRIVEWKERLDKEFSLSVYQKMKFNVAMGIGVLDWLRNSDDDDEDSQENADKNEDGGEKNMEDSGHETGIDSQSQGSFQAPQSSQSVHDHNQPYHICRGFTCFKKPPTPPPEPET

inhibition, inactive:
COCCCNC(=O)C(C)N1c2cccc3cccc(c23)S1(=O)=O (centres undefined) 3.72%
CCOC(=O)c1sc(=S)n(-c2ccc(OC)cc2)c1N 15.3%
Cc1ccc(CN2CCN(CC(=O)NCCCN3CCN(c4ccc(F)cc4)CC3)C2=O)cc1 3.02%
CCN1CCCC1CNC(=O)c1ccccc1Cl (centres undefined) -13.2%
COc1cccc(NC(=O)Cn2cnc3c(oc4nc5c(cc43)CCCC5)c2=O)c1 4.45%
CCNc1nc(NCC)nc(N/N=C/c2cc(OC)c(OC)c(OC)c2)n1 9.56%
CCNc1nc(NCC)nc(N/N=C/c2ccc(O)c(O)c2)n1 6.9%
OCc1ccccc1O[C@@H]1O[C@H](CO)[C@@H](O)[C@H](O)[C@H]1O 10.5%
[C-]#[N+][C@H](O[C@@H]1O[C@H](CO)[C@@H](O)[C@H](O)[C@H]1O)c1ccccc1 13.8%
C/C(=C1/SC(N2CCOCC2)=NC1=O)c1ccc(Br)cc1 -0.65%
CC1CCCCC1NC(=O)C1CCN(S(=O)(=O)c2cccc3nonc23)CC1 (centres undefined) 6.27%
COc1ccc(/C=N\NC(=O)C2=NNC(=O)C2C)cc1 (centres undefined) 21.2%
COc1cc(OC)c(OC)cc1/C=N/NC(=O)CC1C(=O)NN=C1C (centres undefined) 8.13%
CC1C(=O)NN=C1C(=O)N/N=C/c1cccs1 (centres undefined) 30%
COc1ccc(OC)c(/C=N/NC(=O)CC2C(=O)NN=C2C)c1 (centres undefined) 8.18%
CCCCC(CCCCl)C(=O)Nc1ccccc1 (centres undefined) 0.43%
CCN1CCCC1CNC(=O)COc1cc(=O)n(C)c2ccccc12 (centres undefined) -0.09%
CC(=O)C[C@H]1c2ccccc2S(=O)(=O)N1C1CCCC1 3.17%
CC(C)CCN1CCN(Cc2cccc3cccnc23)CC1CCO (centres undefined) -6.36%
CCN1CCN(C(=O)c2ccc(OCC(=O)Nc3ccc(F)cc3)c(OC)c2)CC1 4.11%
COc1ccc(N2Cc3ccccc3C2=O)cc1 2.48%
O=C1c2ccccc2CN1c1ccccc1 5.42%
CCN(Cc1ccccc1)S(=O)(=O)c1ccc(OC)c2ncccc12 11.3%
COc1cc(-c2noc(CCC(=O)NC3CCCCC3)n2)cc(OC)c1OC 25.3%
COc1ccc(C(=O)c2ccc(OC)c(N)c2)cc1N 8.57%
CN(C)c1ccc(Cl)cc1N 1.86%
O=C(CCS(=O)(=O)c1ccc(F)cc1)N1CCN(c2ccccc2)CC1 18.3%
CC(=C/c1ccc(C(C)C)cc1)/C=N/NC(=O)Cn1nc(C)cc1C 2.16%
Nc1nc(-c2cccs2)c(CC(=O)O)s1 23.1%
CC(=O)Nc1sc(NC(=O)c2ccccc2)nc1-c1cccs1 6.41%
O=[N+]([O-])c1cccc(C2(O)COc3ccccc3O2)c1 (centres undefined) 6.64%
CCn1c(COc2ccccc2)nnc1SCC(=O)NC1CCCCC1 8.87%
CCOC(=O)C1CCN(Cc2cc(=O)n3c(-c4ccccc4)csc3n2)CC1 2.57%
O=c1cc(CN2CCN(c3ccccc3)CC2)nc2scc(-c3ccccc3)n12 3.32%
Cc1ccc(N(C(=O)CNC(=O)c2ccco2)C(C(=O)NCC2CCCO2)c2ccccc2)c(C)c1 (centres undefined) 18.4%
CCN(CC)S(=O)(=O)c1ccc(Nc2nc3ccccc3n3nnnc23)cc1 -2.08%
N#CC1=C(S)N(c2ccccc2)C(c2ccc(-c3cc(Cl)ccc3Cl)o2)NC1=O (centres undefined) 33.3%
N#CC1=C(S)N(c2ccccc2)C(c2ccc(-c3cccc(Cl)c3)o2)NC1=O (centres undefined) 34.4%
Cc1cccc(N(CC(=O)N2CCCC2)S(C)(=O)=O)c1 7.43%
CSc1ccccc1NC(=O)CN(C)Cc1cccc(Cl)c1 8.82%
COc1ccc(N/C(C)=C/C(=O)c2ccccc2)cc1 9.38%
COc1ccc(C(=O)/C=C(\C)Nc2ccc3c(c2)OCO3)cc1 5.13%
CCCc1nc(C(C)(C)O)c(C(=O)O)n1Cc1ccc(-c2ccccc2-c2nn[nH]n2)cc1 -1.62% and 6.85%
Cc1c(/C=N/NC(=O)c2cccs2)c2ccccc2n1Cc1ccccc1Cl 14.4%
CN(Cc1ccccc1F)C(=O)c1sccc1-c1ccccc1 20%
CC(C)CNC(=O)NC1(C(F)(F)F)Oc2ccccc2O1 3.66%
CCOC(=O)Cc1csc(NC(=O)NC2(C(F)(F)F)Oc3ccccc3O2)n1 31.1%
O=C(Nc1ccc2c(c1)CCCN2C(=O)c1cccs1)c1c(F)cccc1Cl 13.1%
CCC(=S)/C=C1\Sc2ccc3ccccc3c2N1CCCS(=O)(=O)O 18.3%
Cc1c2ccccc2cc[n+]1CCCS(=O)(=O)[O-] 7.97%
COC(=O)[C@@H](NC(=O)NCc1ccccc1F)C(C)C -2.59%
COc1ccc(C(=O)N2CCN(S(=O)(=O)c3cc(Cl)ccc3OC)CC2)cc1 5.04%
Cc1nn(C)c(C)c1NC(=O)CSc1nc(-c2ccccc2Cl)nc2c1cnn2-c1ccccc1 8.57%
COc1ccc(/C=N/NC(=O)/C(=C/c2ccccc2)CCO)cc1 2.79%
COc1cc(/C=N/NC(=O)/C(=C/c2ccccc2)CCO)ccc1O 29.2%
O=C(COc1ccc(N2CC(C(=O)O)CC2=O)cc1)Nc1cccc(C(F)(F)F)c1 (centres undefined) -0.75%
COc1ccc(/C=N/NC(=O)CCc2n[nH]c(=O)[nH]c2=O)cc1OC 9.55%
CCOc1cc(/C=N/NC(=O)C(=O)N2CCCC2)ccc1O 29.3%
COc1cc(/C=N\NC(=O)CNC(=O)C(c2ccccc2)c2ccccc2)ccc1O 33.5%
CCOc1cc(/C=N/NC(=O)COc2nc(C)cc(COC)c2C#N)ccc1O 25.5%
COc1ccc(/C=N/NC(=O)CCc2ccccc2)cc1O 29.5%
COc1ccc(/C=N/NC(=O)CNc2n[nH]c(=O)[nH]c2=O)cc1OC 0.71%
Cc1cccc(N2CCN(S(=O)(=O)c3ccc4c(c3)CC(C)N4C(=O)C3CC3)CC2)c1C (centres undefined) 4.4%
Cc1cc(OCC(=O)NC2CC2)c2c(C)c(C)c(=O)oc2c1 20.6%
O=C(CN1CCOCC1)Nc1cccc(C(F)(F)F)c1 16.1%
COc1cc(Cl)c(C)cc1NC(=O)CCCn1c(=O)oc2ccccc21 4.1%
O=C(CN1CCOCC1)NNC(=S)Nc1ccccc1 4.41%
CN(CC(=O)Nc1cccc(F)c1)C(=O)c1cccc(S(=O)(=O)N2CCN(c3ccccc3)CC2)c1 6.82%
Cc1ccc(NC2=C([N+](=O)[O-])CS(=O)(=O)C2)cc1 2.4%
O=[N+]([O-])C1=C(Nc2cccc3ccccc23)CS(=O)(=O)C1 0.61%
O=C1/C(=C/c2cccnc2)SC(=S)N1c1ccc(F)cc1 21.6%
O=C1N/C(=C/c2ccc(N3CCOCC3)cc2)C(=O)N1Cc1ccc(F)cc1 3.08%
Cc1ccc(/C=C2/NC(=O)N(Cc3ccc(Br)cc3)C2=O)o1 9.48%
O=C1/C(=C\c2cccnc2)SC(=S)N1c1ccc(F)cc1 9.19%
COc1ccc(CN2C(=O)c3ccccc3C2=O)cc1 5.14%
O=C1N/C(=C\c2ccsc2)C(=O)N1Cc1ccc(F)cc1 5.82%
Cc1ccc(/C=C2/NC(=O)N(Cc3ccccc3)C2=O)o1 9.41%
COC(=O)C1=C(C)N(Cc2ccc(OC)cc2)C(=O)/C1=C\c1ccco1 10.5%
COc1cccc(C(=O)COc2ccc(NC(=O)c3cccs3)cc2)c1 -1.46%
Cc1nn(-c2ccccc2)c(N)c1N=Nc1ccc(Cl)cc1 5.29%
CC(=O)NCCCc1nc2ccccc2n1Cc1cc(C)ccc1C 2.29%
O=C(CCCN1C(=O)/C(=C\c2ccco2)SC1=S)Nc1ccc(O)cc1C(=O)O 83.1%
COc1ccccc1/C=C1\SC(=S)N(CCC(=O)Nc2ccc(C(=O)O)c(O)c2)C1=O 22.1%
O=C(CCCN1C(=O)/C(=C\c2ccccc2)SC1=S)Nc1ccc(O)cc1C(=O)O 11.7%
O=C(CN1C(=O)/C(=C/c2ccccc2)SC1=S)NC1CCS(=O)(=O)C1 (centres undefined) 15.6%
O=C(CCN1C(=O)/C(=C/c2cccs2)SC1=S)Nc1ccc(C(=O)O)c(O)c1 35%
O=C(CN1C(=O)/C(=C/c2ccccc2Cl)SC1=S)NC1CCS(=O)(=O)C1 (centres undefined) 14.6%
O=C(CCCN1C(=O)/C(=C/c2ccccc2)SC1=S)Nc1ccc(C(=O)O)c(O)c1 11.4%
O=C(CN1C(=O)S/C(=C\c2cccs2)C1=O)Nc1ccc(C(=O)O)c(O)c1 13.4%
COC(=O)COc1ccc2occ(C(C)=O)c2c1 -0.85%
COC(=O)c1[nH]c2ccc(F)cc2c1NC(=O)Nc1ccc(OC)cc1 11.4%
CN1CCN(C(=O)CSc2nnc(COc3ccccc3)o2)CC1 6.15%
Cc1ccc2oc3nc(C)c(C(=O)Nc4cccc(C(F)(F)F)c4)cc3c(=O)c2c1 2.24%
Clc1ccc(/C=N/N2CCCCC2)cc1 5.46%
